# Measurements from PubChem BioAssay (NCI).
# Where “and” joins values, the source holds several entries; their conditions need not be identical. Equal entries are not always repeated. The panel holds about 83,000 compounds, 20% with a hit somewhere; the sample as a whole holds those more often.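 Activity criterion: percent growth below 10, measured after cells in 96-well plates were exposed to a single compound concentration for 48 hours.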 Calls of active or inactive are those of the source.
# Test system: MDA-MB-468 breast
# Test: NCI-60 one-dose screen, 48 h (100 = growth as untreated, 0 = no growth, -100 = all killed)
# Conditions: 10 µM unless noted
row,Structure (SMILES),growth
1,CC1Cc2c(Cl)ncnc2N(C)c2ccc(Cl)cc21 (stereo not given),-35.8% (active)
2,C#C[C@@]1(O)[C@@H](CO)O[C@@H](n2cnc3c(-c4ccccc4)ncnc32)[C@@H]1O,111% (inactive)
3,Cc1nc2sc(C(=O)Nc3cccc4ccccc34)c(N)c2cc1C(C)O (stereo not given),25.3% (inactive)
4,COc1ccc(C(=O)/C=C/c2cc(-c3cc(OC)c(OC)c(OC)c3)n[nH]2)cc1OC,-94.6% (active)
5,COc1cccc(/C=N/NC(=O)c2cnn3c2NC(c2ccccc2)C3)c1Oc1ccccc1 (stereo not given),47.3% (inactive)
6,O=C1c2ccccc2NC(n2sc3ccccc3c2=O)N1c1ccccc1 (stereo not given),106% (inactive)
7,Cc1ccc(S(=O)(=O)N2CCC(=O)c3ccccc32)cc1,25.7% (inactive)
8,Cc1nc2sc(C(=O)Nc3cccc(Cl)c3C)c(N)c2cc1C(C)O (stereo not given),25.4% (inactive)
9,Cc1cc(C#Cc2ccc(C(C)(C)C)cc2)ccc1-n1c(/C=C/c2c(Cl)cccc2Cl)nc2ccccc2c1=O,91.1% (inactive)
10,CNC1=C([N+](=O)[O-])C(c2ccc(OC)cc2)C(C#N)=C(c2ccc[nH]2)O1 (stereo not given),96.1% (inactive)
11,Cc1nn(-c2ccccc2)nc1C(=O)Nc1ccccc1C(=O)NCC1CC1,107% (inactive) and 87.5% (inactive)
12,COc1ccc(S(=O)(=O)NCCCNc2nccc(-c3[nH]c(-c4ccccc4)nc3-c3ccc(Cl)c(O)c3)n2)cc1,78.3% (inactive)
13,COc1ccc2c(c1)OC(N)=C(C#N)C2c1cc(OC)c(OC)c(OC)c1 (stereo not given),-20.9% (active)
14,c1coc2occoc=2o1,98.6% (inactive)
15,O=S(=O)(NC1c2ccccc2Oc2ccccc21)c1cc(Cl)ccc1Cl,78.9% (inactive)
16,O=C(Nc1cccc2ccccc12)c1cc2ccccc2cc1O,-17.6% (active)
17,COc1ccc(Nc2ncccc2C(=O)NCc2cn(Cc3cccc(Oc4ccccc4)c3)nn2)c(OC)c1,14.8% (inactive)
18,O=Cc1c(OCc2cnnn2CC(=O)Nc2ccc(Br)cc2)ccc2ccccc12,95.6% (inactive)
19,O=C(N/N=C\c1ccc(Cl)cc1Cl)c1ccncc1,110% (inactive)
20,COc1ccc(Nc2c3ccccc3nc3ccccc23)cc1,14.1% (inactive)

row,Structure (SMILES),growth
1,Cc1[nH]nc2c(=S)[nH]c(=O)[nH]c12,101% (inactive)
2,COc1ccc(/C=C2\COc3ccc(O)cc3C2=O)c(OC)c1,-1.02% (active)
3,COc1ccc(/C=C/c2c(C(C)=O)c(C)nc3ccccc23)cc1,39.6% (inactive)
4,COc1cc(/C=C2\CN(S(=O)(=O)c3ccc(C)cc3)C/C(=C\c3cc(CN4CCCCC4)c(O)c(OC)c3)C2=O)cc(CN2CCCCC2)c1O,-63.3% (active)
5,COc1ccccc1CNCCCN1C(=O)c2ccc3c4c(ccc(c24)C1=O)C(=O)N(CCCNCCCCNCCCN)C3=O,-84.5% (active)
6,COc1ccc2c(c1)/C(=C1\S/C(=N/c3nnc(C)s3)NC1=O)C(=O)N2Cc1ccc(Cl)cc1,50.9% (inactive)
7,CN=S(=O)(OCCCCCOS(=O)(=NC)c1ccc(C)cc1)c1ccc(C)cc1 (stereo not given),83.3% (inactive)
8,CC1=C[C@@H]2c3c(c(O)c(O)c4oc5cc(O)cc(O)c5c(=O)c34)[C@@H](c3cc(O)c(O)c4oc5cc(O)cc(O)c5c(=O)c34)[C@@H]2C(C)(C)C1,-19.5% (active)
9,O=c1nc2oc3ccc4ccccc4c3cc-2s1,-3.68% (active)
10,CNC(=O)c1cc(Oc2cccc3nc(Nc4ccc(Oc5ccccc5)cc4)ccc23)ccn1,63.7% (inactive)
11,NC(=O)c1cc(I)ccc1NC(=O)COc1ccccc1,30.3% (inactive)
12,CN(C)c1ccc(/C=N\Nc2cc(=O)[nH]c3ccc(Cl)cc23)cc1,107% (inactive)
13,COc1ccc([C@H]2c3cc(OC)c(OC)cc3C=C(C=O)C2CO)cc1OC (stereo not given in full),41% (inactive)
14,C#C[C@]1(O)CC[C@H]2[C@@H]3CC=C4c5sc(-c6ccc(C)cc6)nc5CC[C@]4(C)[C@H]3CC[C@@]21C,84.4% (inactive)
15,Cc1ccc(NCCN2CCCCC2)c2c(=O)c3ccccc3sc12,11.1% (inactive)
16,O=C(CCCn1c(=O)c2sc3ccccc3c2n2nnc(-c3ccccc3)c12)NCCc1cnc[nH]1,-42.1% (active)
17,Nc1c(C(=O)Nc2ccccc2)sc2nc3c(cc12)CN(Cc1ccccc1)CC3,76.2% (inactive)
18,Cc1cccc(N=NC(=S)NNc2cccc(C)c2)c1,116% (inactive)
19,COC(=O)c1c2c(c(C)[n+]([O-])c1C)C(=O)C=C(NCc1cccc(Cl)c1)C2=O,-66.3% (active)
20,CCOc1nc(-c2ccccc2)cc2c(O)c(C(=O)N/N=C/c3ccccc3O)[nH]c(=O)c12,88.6% (inactive)
